PNC inhibitor = High Content Assay for Compounds that inhibit the Assembly of the Perinucleolar Compartment. activity change (PNC), negative = inhibition, % at 10 µM. 3.1% of 140,000 active. PC3M PTB-GFP, PNC prevalence imaging, 16 h; stronger effect = lower value. AID 2417, 2010;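 active means readout at or below -70, meaning at least 70% loss of cells showing the perinucleolar compartment, a nuclear body marking cancer cells; inconclusive means readout between -30 and a set limit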;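 further: plate controls were DMSO wells for no effect and camptothecin positive control wells for full effect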
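Read-out is percentage of cells bearing a perinucleolar compartment, from automated 20x imaging of fixed, Hoechst-stained PC3M PTB-GFP cells. Cells were seeded 4 h, then exposed 16 h to compound (23 nl of library stock) in duplicate plates.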
CBFb-RUNX1 inh = qHTS Assay for Compounds Blocking the Interaction Between CBF-beta and RUNX1 for the Treatment of Acute Myeloid Leukemia. AlphaScreen CBFb-His/RUNX1-biotin binding, biochemical. Potency, µM (doses to about 59.8 µM), for inactives: at the highest dose activity, negative = inhibition, actives largely listed as inhibitors. Runt-related transcription factor 1 (Homo sapiens) + Core-binding factor subunit beta …. 230,000 tested, under 10 active; further: % of control where 0% means no effect
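Proteins preincubated together for 20 min at RT before compound addition; 15 min later, nickel and streptavidin beads were added and left 90 min prior to AlphaScreen measurement.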
HTT ATP protect = qHTS Multiplex Assay to Identify Dual Action Probes in a Cell Model of Huntington: Cytoprotection (ATP). PC12 HTT-Q103 induced, cytoprotection, ATP luminescence, 40 h. Potency, µM (doses to about 56.4 µM), for the others: cytoprotection (ATP increase), actives largely listed as activators. 0.14% of 230,000 active. AID 1471, 2008; further: potency means the concentration at half of the fitted maximal effect; % of control where 0% means no effect; nearly all actives have a fitted effect of over 45% in size
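Quantitative HTS on tebufenozide-induced (100 nM) PC12 cells expressing HTTQ103 exon 1–GFP; compounds tested as a concentration series; survival measured via cellular ATP.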
ALDH1A1 inh = qHTS Assay for Inhibitors of Aldehyde Dehydrogenase 1 (ALDH1A1); Aldehyde dehydrogenase 1A1 (Homo sapiens), P00352; 7.3% of 220,000 active; Potency, µM (top dose mostly 75.3 µM), inactives show at the top dose activity, negative = inhibition, usual class: inhibitors; AID 1030, 2008; Purified ALDH1A1, NADH fluorescence, propionaldehyde substrate; active means well fitted inhibition curve with a large enough effect, not every such curve was filed as active; inconclusive means small, poorly fitted or top-dose-only effect, or another doubt; inactive means no such curve, though single readings can be large or run the other way;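 further: potency means the concentration at half of the fitted maximal effect; plate controls were no enzyme wells and a reference inhibitor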
Target sequence (P00352 whole entry, looked up): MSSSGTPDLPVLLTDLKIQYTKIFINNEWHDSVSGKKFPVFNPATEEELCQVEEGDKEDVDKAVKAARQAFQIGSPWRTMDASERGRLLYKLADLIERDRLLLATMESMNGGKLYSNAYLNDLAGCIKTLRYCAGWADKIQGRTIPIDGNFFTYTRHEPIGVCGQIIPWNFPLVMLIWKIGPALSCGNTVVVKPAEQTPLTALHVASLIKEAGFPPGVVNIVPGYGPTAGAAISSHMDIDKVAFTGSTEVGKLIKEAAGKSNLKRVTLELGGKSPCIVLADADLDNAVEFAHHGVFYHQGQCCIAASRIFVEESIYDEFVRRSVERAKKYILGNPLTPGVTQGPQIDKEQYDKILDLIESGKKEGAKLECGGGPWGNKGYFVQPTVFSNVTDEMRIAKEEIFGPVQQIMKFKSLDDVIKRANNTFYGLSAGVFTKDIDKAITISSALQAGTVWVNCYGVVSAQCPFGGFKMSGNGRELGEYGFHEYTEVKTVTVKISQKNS
HPGD block = qHTS Assay for Inhibitors of HPGD (15-Hydroxyprostaglandin Dehydrogenase). purified HPGD, NADH fluorescence kinetic, PGE2 substrate. Potency, µM, for the others: at the top dose activity change, negative = inhibition, actives largely listed as inhibitors. AID 894, 2007. 4.3% of 150,000 active. 15-hydroxyprostaglandin dehydrogenase [NAD(+)] (Homo sapiens), P15428; active means well fitted inhibition curve with a large enough effect, not every such curve was filed as active; inconclusive means small, poorly fitted or top-dose-only effect, or another doubt; inactive means no such curve, though single readings can be large or run the other way; further: potency means the concentration at half of the fitted maximal effect; on the % scale 0 is the no-effect control and ±100 the full control effect
Target sequence (P15428 whole entry, looked up): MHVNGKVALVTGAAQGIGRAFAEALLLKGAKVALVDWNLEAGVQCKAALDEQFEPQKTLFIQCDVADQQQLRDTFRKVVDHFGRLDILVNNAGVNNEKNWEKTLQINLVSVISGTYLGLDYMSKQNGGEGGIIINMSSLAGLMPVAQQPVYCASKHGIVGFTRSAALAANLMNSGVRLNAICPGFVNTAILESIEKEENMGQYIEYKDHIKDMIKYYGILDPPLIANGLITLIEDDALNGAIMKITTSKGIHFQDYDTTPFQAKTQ
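20 nM HPGD preincubated 15 min at room temperature with compound in 50 mM Tris-HCl pH 8, 0.01% Tween 20. Started with 1 mM NAD+ and 30 uM prostaglandin E2; NADH fluorescence (360/450 nm) read 5 times over 30-s intervals, last minus first.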
HttQ103 aggreg = qHTS Multiplex Assay to Identify Dual Action Probes in a Cell Model of Huntington: Aggregate Formation (GFP); PC12 HttQ103-GFP aggregates, Acumen cytometry, 40 h; Potency, µM (highest dose often 46.1 µM), for inactives: at the highest dose activity change, negative = inhibition, actives largely listed as inhibitors; 1.1% of 220,000 active; further: potency means the concentration at half of the fitted maximal effect; on the % scale 0 is the no-effect control and ±100 the full control effect; nearly all actives have a fitted effect of over 60% in size
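Aggregate formation scored by laser-scanning cytometer (488 excitation, 500–530 emission) in lysed PC12 cells expressing Q103-GFP after 100 nM tebufenozide induction; library tested in dose series, with ATPLite reagent added in the multiplex.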
Starred values were filed as active, the others as inactive; ? = inconclusive; / = no result given; [ ] = remark or other dose. An excerpt weighted towards active compounds, which were near 11% of everything screened. Unless noted, the call rests on the fitted dose curve; in most records, active means well fitted curve in the direction sought with a large enough effect; inconclusive means small, poorly fitted or top-dose-only effect, or another doubt; inactive means no such curve, though single readings can be large; an effect the other way counts as inactive or inconclusive.

SMILES	PNC inhibitor	CBFb-RUNX1 inh	HTT ATP protect	ALDH1A1 inh	HPGD block	HttQ103 aggreg
CCCN1C(=O)SC(CC(=O)Nc2ccccc2)C1=O (centres undefined)	37.7	2.3%	3.0%[10 µM]	20µM*	-3.1%	10.9%
O=C(/C=C\C=C/c1ccc2c(c1)OCO2)N1CCCCC1	/	-7.6%[21.7 µM]	-37.8%[40.3 µM]	?	10µM*	/
COc1cccc(C2=Nn3c(nnc3-c3ccccc3C)SC2)c1	/	-11.9%	/	/	/	/
OC(CNCCNc1ncccc1C(F)(F)F)COc1ccc(F)cc1 (centres undefined)	/	5.8%	9.8%[10 µM]	/	/	12.3%[9.22 µM]
CC1CCN(C(=O)COc2ccc(Nc3ccccc3)cc2)CC1	/	-2.5%	-13.1%	?	/	14.3%
O=C(CCl)NC(Cc1ccccc1)c1ccccc1 (centres undefined)	/	11.5%	-56.8%	1.41µM*	/	?
O=C(CCC(=O)c1ccccc1)NCCc1c[nH]c2ccccc12	?	0.1%	/	-11.3%	-2.3%	6.5%
O=c1[nH]c2cc3c(cc2cc1CN(Cc1ccc2c(c1)OCO2)Cc1nnnn1CC1CCCO1)OCO3 (centres undefined)	20.0	0.6%	-26.3%	?	?	17.2%
COC(=O)c1ccc(N2CCOCC2)c(NC(=O)Nc2cccc(OC)c2)c1	?	-9.2%	14.5%[10 µM]	25.1µM*	?	7.4%
COc1ccc(CN2CCN(CCc3ccccc3)C(CCO)C2)cc1Cn1cncn1 (centres undefined)	/	16.4%	-9.2%[10 µM]	5.5%	/	-22.8%[9.22 µM]
Cc1nn(Cc2ccccc2)c(Cl)c1C(=O)OCc1nnc(-c2ccccc2)o1	-13.0	22.2%	17.1%[10 µM]	1.6%	12.6µM*	11.6%
Cc1nc(NCCO)c2nc(-c3ccccc3)n(CCCN(C)C)c2n1	/	18.1%	-45.7%	?	?	/
CCn1c(-c2csc3c2CCCC3)n[nH]c1=S	32.9	-1.9%	1.1%[10 µM]	?	25.1µM*	1.0%
C=CCn1c(Sc2ncc([N+](=O)[O-])s2)n[nH]c1=O	/	2.7%	-98.0%[10 µM]	2µM*	/	?
O=C(CC1SC(=O)N(c2ccccc2)C1=O)Nc1ccc(Cl)cc1 (centres undefined)	/	-7.7%	2.1%[10 µM]	/	/	7.5%[9.22 µM]
CC(/C=C/c1ccccc1)=N\Nc1nc(C)cc(C)n1	4.2	-1.5%	/	0.0%	-6.8%	-11.3%
CC(C)c1ccc(Cn2ccc3c4c(N)nc(NC5CC5)nc4ccc32)cc1	/	1.8%[21.7 µM]	-79.8%	1.8%	?	/
COC(=O)COc1ccc(/C=C2/SC(=O)N(CC(=O)N3CCCC3)C2=O)cc1Br	6.9	2.0%	5.3%	-2.1%	-16.8%	16.5%
C=CCN(c1ccc(C(=O)NCCc2ccccc2)cc1)S(C)(=O)=O	8.2	-5.0%	-29.7%	-4.5%	-20.0%	2.5%
Cc1ccccc1Nc1nc(-c2sc(NC(=O)c3ccco3)nc2C)cs1	-0.5	-21.1%	20.3%[10 µM]	20µM*	?	-4.3%
CCCCOc1ccc(C(O)(CCC)CCN2CCOCC2)cc1 (centres undefined)	4.1	15.2%	0.0%[10 µM]	5.62µM*	-0.2%	-19.3%
N#CC(c1ccc(Cl)cc1)c1c(Cl)cc(-n2ncc(=O)[nH]c2=O)cc1Cl (centres undefined)	/	/	6.7%	/	/	17.7%
CCN(CC)CCNC(C(=O)Nc1ccc([N+](=O)[O-])cc1Br)c1ccccc1 (centres undefined)	-104.2*	6.8%	9.6%[0.074 µM]	-10.3%	-15.3%	-11.0%
S=c1nc(Cc2ccc(Cl)cc2)[nH]c2ccccc12	/	6.0%	-32.2%[10 µM]	-0.2%	/	2.6%
CCCN1CCN(C(=S)Nc2ccc([N+](=O)[O-])cc2)CC1	-6.1	4.8%	26.6%[10 µM]	31.6µM*	/	-15.3%
SMILES	PNC inhibitor	CBFb-RUNX1 inh	HTT ATP protect	ALDH1A1 inh	HPGD block	HttQ103 aggreg
CN1CCN(S(=O)(=O)c2ccc(Sc3nnnn3-c3ccccc3)c([N+](=O)[O-])c2)CC1	7.7	11.7%	8.0%[10 µM]	-55.7%	-10.5%	11.2µM*
Oc1cccc(/C=N/Nc2ncnc3c2ncn3Cc2ccccc2)c1	-24.6	-10.7%	15.6%[0.074 µM]	3.9%	22.4µM*	21.5%
O=C(O)CCCNc1c(C(=O)Nc2ccc(Cl)cc2)cc([N+](=O)[O-])cc1[N+](=O)[O-]	/	-6.5%	-7.1%	0.6%	/	-11.9%
COc1ccc(OCC(O)CN2C(=O)c3ccccc3S2(=O)=O)cc1 (centres undefined)	-83.4*	-1.0%	-5.9%	?	-12.1%	0.9%
COc1ccc(C2/C(=C(/O)c3ccccc3)C(=O)C(=O)N2CCN2CCOCC2)c(OC)c1 (centres undefined)	34.4	1.5%	-13.6%	?	-12.8%	11.8%
O=C(NCC1CCCO1)C(c1cccs1)N(C(=O)Cn1nnc(-c2cccs2)n1)C1CCCC1 (centres undefined)	?	1.2%	12.6%[10 µM]	9.5%	-4.1%	0.7%
CO/N=C(/C(=O)N[C@H]1C(=O)N2C(C(=O)O)=C(COC(C)=O)CSC12)c1csc(N)n1 (some centres undefined)	/	/	/	?	-25.2%	/
O=C(COc1cccc(NC(=O)c2cccc([N+](=O)[O-])c2)c1)c1ccc(F)cc1	?	-13.7%	-10.0%[10 µM]	-0.4%	-28.8%	-29.7%
CCCN1C(=O)/C(=C/c2cc(C)n(C)c2C)SC1=Nc1ccc(OC)cc1	10.7	-9.7%	-28.6%	2µM*	-17.2%	5.3%
CCN(CC)C(=O)c1c[nH]c2ccc(S(=O)(=O)Nc3cc(C)cc(C)c3)cc2c1=O	6.5	12.6%	-17.4%	-2.7%	-2.6%	-0.6%
Cc1cc(N2CCCCC2)nc(SCc2ccc(C#N)cc2)n1	1.2	-4.9%	13.8%[10 µM]	1.26µM*	-19.7%	?
O=C(O)C1CCCN1S(=O)(=O)c1ccc2ccccc2c1 (centres undefined)	-100.0*	-8.7%	-19.8%[10 µM]	79.1%	?	-21.4%
Cc1cc(F)ccc1NCC(=O)Nc1ccccc1Br	2.7	-5.9%	3.9%[10 µM]	28.2µM*	/	31.3%
C/C(=N/Nc1nc(-c2ccc(Cl)cc2)cs1)c1cccs1	?	-5.6%	-10.0%	15.8µM*	-12.9%	13.1%
c1cc2c3c(c1)c1c(n3CCNC2)CCCC1	/	-21.0%[21.7 µM]	-10.9%	5.0%	-17.5%	/
O=C(Cc1ccccc1)Nc1nc2ccccc2[nH]1	45.6	2.9%	-7.6%[10 µM]	17.8µM*	-6.5%	1.4%
O=C(N/N=C/c1ccco1)c1cc(-c2cccc3ccccc23)n[nH]1	46.6	-9.2%	-15.8%	-4.4%	25.1µM*	0.5%
O=C(N/N=C/c1sc2ccccc2c1O)c1cccc2ccccc12	?	?	-87.0%[10 µM]	4.2%	-9.1%	1.41µM*
CCCN(CCC)C(=O)CSc1nc2ccccc2c(=O)n1CC1COc2ccccc2O1 (centres undefined)	30.4	0.3%	-61.0%	11.2µM*	-13.5%	?
